Laboratory results as given in PubChem BioAssay AID1159580 (chemical genetic matrix, 2015).
Where “and” joins values, the source holds several entries; their conditions need not be identical. Identical values can stand only once. Hit rate of the full screen: of about 5,500 compounds, about 2,000 (36%) were called active. Not shown: some 18% with an inconclusive outcome. The list shows a part of the results. Values without a mark were called inactive. No stated cut-off is given here; in the data, active means normalized growth mostly below about 0.91 (no sharp cut-off); inconclusive means no clear call, values can overlap the other calls; inactive means mostly above about 0.92.

Test: chemical genetic growth profiling, strain panel (AID 1159580);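 further: tested at 20 µM; growth read once vehicle control cultures reached saturation at 30 °C; 1 = growth at the plate median or of vehicle wells; lower values mean less growth of the strain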
Details: growth OD

Question: With CN(C)CCC=C1c2ccccc2CCc2ccccc21 as the compound, how does the normalized growth (S. cerevisiae deletion strains, locus YJR066W, strain TOR1, hits give low values) read?
Answer: 0.983

Question: And the normalized growth (S. cerevisiae deletion strains, locus YJR075W, strain HOC1, hits give low values)?
Answer: 0.981

Question: And the normalized growth (S. cerevisiae deletion strains, locus YKL009W, strain mrt4, hits give low values)?
Answer: 0.998

Question: What about the normalized growth (S. cerevisiae deletion strains, locus YKL068W, hits give low values) of the same compound?
Answer: 0.998

Question: What about the normalized growth (S. cerevisiae deletion strains, locus YKL085W, strain MDH1 (second series), hits give low values) of the same compound?
Answer: 0.996

Question: And the normalized growth (S. cerevisiae deletion strains, locus YKL085W, strain MDH1, hits give low values)?
Answer: 0.996

Question: What about the normalized growth (S. cerevisiae deletion strains, locus YKL160W, strain elf1, hits give low values) of the same compound?
Answer: 1.01

Question: And the normalized growth (S. cerevisiae deletion strains, locus YKL190W, strain CNB1, hits give low values)?
Answer: 1.01

Question: And the normalized growth (S. cerevisiae deletion strains, locus YKR001C, strain vps1, hits give low values)?
Answer: 0.985

Question: What about the normalized growth (S. cerevisiae deletion strains, locus YKR026C, strain gcn3, hits give low values) of the same compound?
Answer: 0.998

Question: What about the normalized growth (S. cerevisiae deletion strains, locus YKR091W, strain srl3, hits give low values) of the same compound?
Answer: 0.964

Question: And the normalized growth (S. cerevisiae deletion strains, locus YLL001W, strain dnm1, hits give low values)?
Answer: 1.02

Question: What about the normalized growth (S. cerevisiae deletion strains, locus YLL026W, hits give low values) of the same compound?
Answer: 1

Question: What about the normalized growth (S. cerevisiae deletion strains, locus YLL041C, strain sdh2, hits give low values) of the same compound?
Answer: 0.986

Question: And the normalized growth (S. cerevisiae deletion strains, locus YLR027C, strain aat2, hits give low values)?
Answer: 0.997

Question: What about the normalized growth (S. cerevisiae deletion strains, locus YLR039C, strain RIC1, hits give low values) of the same compound?
Answer: 1.05

Question: And the normalized growth (S. cerevisiae deletion strains, locus YLR058C, strain SHM2, hits give low values)?
Answer: 1.01

Question: And the normalized growth (S. cerevisiae deletion strains, locus YLR102C, strain apc9, hits give low values)?
Answer: 0.987

Question: And the normalized growth (S. cerevisiae deletion strains, locus YLR113W, strain HOG1, hits give low values)?
Answer: 1.02

Question: And the normalized growth (S. cerevisiae deletion strains, locus YLR221C, strain rsa3, hits give low values)?
Answer: 0.94

Question: What about the normalized growth (S. cerevisiae deletion strains, locus YLR258W, strain gsy2, hits give low values) of the same compound?
Answer: 0.972

Question: What about the normalized growth (S. cerevisiae deletion strains, locus YLR262C, strain YPT6 (second series), hits give low values) of the same compound?
Answer: 1.06

Question: What about the normalized growth (S. cerevisiae deletion strains, locus YLR262C, strain YPT6, hits give low values) of the same compound?
Answer: 1.1

Question: What about the normalized growth (S. cerevisiae deletion strains, locus YLR268W, strain sec22, hits give low values) of the same compound?
Answer: 0.998

Question: And the normalized growth (S. cerevisiae deletion strains, locus YLR320W, strain mms22, hits give low values)?
Answer: 0.95

Question: What about the normalized growth (S. cerevisiae deletion strains, locus YLR330W, strain CHS5, hits give low values) of the same compound?
Answer: 1.01

Question: And the normalized growth (S. cerevisiae deletion strains, locus YLR342W, strain FKS1 (second series), hits give low values)?
Answer: 0.981

Question: What about the normalized growth (S. cerevisiae deletion strains, locus YLR342W, strain FKS1, hits give low values) of the same compound?
Answer: 0.963

Question: What about the normalized growth (S. cerevisiae deletion strains, locus YLR357W, strain rsc2, hits give low values) of the same compound?
Answer: 0.92

Question: What about the normalized growth (S. cerevisiae deletion strains, locus YLR370C, strain arc18, hits give low values) of the same compound?
Answer: 0.956

Question: And the normalized growth (S. cerevisiae deletion strains, locus YLR371W, strain rom2, hits give low values)?
Answer: 1

Question: And the normalized growth (S. cerevisiae deletion strains, locus YLR384C, strain iki3, hits give low values)?
Answer: 0.988

Question: And the normalized growth (S. cerevisiae deletion strains, locus YLR418C, strain cdc73, hits give low values)?
Answer: 0.985

Question: What about the normalized growth (S. cerevisiae deletion strains, locus YML016C, strain PPZ1, hits give low values) of the same compound?
Answer: 1

Question: And the normalized growth (S. cerevisiae deletion strains, locus YML032C, strain rad52, hits give low values)?
Answer: 0.993

Question: What about the normalized growth (S. cerevisiae deletion strains, locus YML120C, strain ndi1, hits give low values) of the same compound?
Answer: 0.986

Question: What about the normalized growth (S. cerevisiae deletion strains, locus YML124C, strain tub3, hits give low values) of the same compound?
Answer: 0.99

Question: And the normalized growth (S. cerevisiae deletion strains, locus YMR058W, strain fet3, hits give low values)?
Answer: 0.979

Question: What about the normalized growth (S. cerevisiae deletion strains, locus YMR078C, strain ctf18, hits give low values) of the same compound?
Answer: 1

Question: What about the normalized growth (S. cerevisiae deletion strains, locus YMR125W, strain sto1, hits give low values) of the same compound?
Answer: 0.924

Question: What about the normalized growth (S. cerevisiae deletion strains, locus YMR129W, hits give low values) of the same compound?
Answer: 0.971

Question: What about the normalized growth (S. cerevisiae deletion strains, locus YMR205C, strain PFK2, hits give low values) of the same compound?
Answer: 0.995

Question: What about the normalized growth (S. cerevisiae deletion strains, locus YMR223W, strain ubp8, hits give low values) of the same compound?
Answer: 1

Question: What about the normalized growth (S. cerevisiae deletion strains, locus YMR231W, strain pep5, hits give low values) of the same compound?
Answer: 0.987

Question: What about the normalized growth (S. cerevisiae deletion strains, locus YMR263W, strain SAP30, hits give low values) of the same compound?
Answer: 1.01 and 1.02

Question: What about the normalized growth (S. cerevisiae deletion strains, locus YMR307W, strain GAS1, hits give low values) of the same compound?
Answer: 1.04 and 1.01

Question: And the normalized growth (S. cerevisiae deletion strains, locus YNL067W, strain RPL9B, hits give low values)?
Answer: 1.01

Question: And the normalized growth (S. cerevisiae deletion strains, locus YNL071W, strain lat1, hits give low values)?
Answer: 0.998

Question: And the normalized growth (S. cerevisiae deletion strains, locus YNL153C, strain GIM3, hits give low values)?
Answer: 1 and 0.972

Question: And the normalized growth (S. cerevisiae deletion strains, locus YNL175C, strain NOP13, hits give low values)?
Answer: 1.01

Question: What about the normalized growth (S. cerevisiae deletion strains, locus YNL183C, strain NPR1, hits give low values) of the same compound?
Answer: 0.998

Question: And the normalized growth (S. cerevisiae deletion strains, locus YNL197C, strain WHI3, hits give low values)?
Answer: 1.06

Question: What about the normalized growth (S. cerevisiae deletion strains, locus YNL209W, strain ssb2, hits give low values) of the same compound?
Answer: 0.897 (active)

Question: And the normalized growth (S. cerevisiae deletion strains, locus YNL224C, strain SQS1, hits give low values)?
Answer: 1.03

Question: And the normalized growth (S. cerevisiae deletion strains, locus YNL233W, strain BNI4, hits give low values)?
Answer: 1.01

Question: And the normalized growth (S. cerevisiae deletion strains, locus YNL248C, strain rpa49, hits give low values)?
Answer: 0.915

Question: What about the normalized growth (S. cerevisiae deletion strains, locus YNL250W, strain rad50, hits give low values) of the same compound?
Answer: 0.995

Question: And the normalized growth (S. cerevisiae deletion strains, locus YNL271C, strain bni1, hits give low values)?
Answer: 1

Question: What about the normalized growth (S. cerevisiae deletion strains, locus YNL298W, strain CLA4, hits give low values) of the same compound?
Answer: 0.991

Question: What about the normalized growth (S. cerevisiae deletion strains, locus YNL307C, strain MCK1, hits give low values) of the same compound?
Answer: 0.999

Question: And the normalized growth (S. cerevisiae deletion strains, locus YNL322C, strain KRE1 (second series), hits give low values)?
Answer: 0.997

Question: What about the normalized growth (S. cerevisiae deletion strains, locus YNL322C, strain KRE1, hits give low values) of the same compound?
Answer: 1.01

Question: And the normalized growth (S. cerevisiae deletion strains, locus YNR049C, strain mso1, hits give low values)?
Answer: 0.974

Question: And the normalized growth (S. cerevisiae deletion strains, locus YNR052C, strain pop2, hits give low values)?
Answer: 0.998

Question: What about the normalized growth (S. cerevisiae deletion strains, locus YOL012C, strain htz1) of the same compound?
Answer: 1.09

Question: And the normalized growth (S. cerevisiae deletion strains, locus YOL147C, strain pex11, hits give low values)?
Answer: 1

Question: And the normalized growth (S. cerevisiae deletion strains, locus YOR001W, strain rrp6, hits give low values)?
Answer: 0.971

Question: What about the normalized growth (S. cerevisiae deletion strains, locus YOR061W, strain CKA2, hits give low values) of the same compound?
Answer: 1.01

Question: What about the normalized growth (S. cerevisiae deletion strains, locus YOR069W, strain VPS5, hits give low values) of the same compound?
Answer: 1.01

Question: And the normalized growth (S. cerevisiae deletion strains, locus YOR070C, strain gyp1, hits give low values)?
Answer: 0.975

Question: What about the normalized growth (S. cerevisiae deletion strains, locus YOR080W, strain dia2, hits give low values) of the same compound?
Answer: 0.987

Question: And the normalized growth (S. cerevisiae deletion strains, locus YOR083W, strain WHI5 (second series), hits give low values)?
Answer: 1.08

Question: What about the normalized growth (S. cerevisiae deletion strains, locus YOR083W, strain WHI5, hits give low values) of the same compound?
Answer: 0.975

Question: And the normalized growth (S. cerevisiae deletion strains, locus YOR106W, strain vam3, hits give low values)?
Answer: 0.96

Question: And the normalized growth (S. cerevisiae deletion strains, locus YOR136W, strain idh2, hits give low values)?
Answer: 0.984

Question: And the normalized growth (S. cerevisiae deletion strains, locus YOR144C, strain elg1, hits give low values)?
Answer: 0.977

Question: What about the normalized growth (S. cerevisiae deletion strains, locus YOR184W, strain ser1, hits give low values) of the same compound?
Answer: 0.991

Question: And the normalized growth (S. cerevisiae deletion strains, locus YOR231W, strain MKK1, hits give low values)?
Answer: 1.05

Question: What about the normalized growth (S. cerevisiae deletion strains, locus YOR265W, strain rbl2, hits give low values) of the same compound?
Answer: 0.98

Question: And the normalized growth (S. cerevisiae deletion strains, locus YOR270C, strain vph1, hits give low values)?
Answer: 0.87

Question: What about the normalized growth (S. cerevisiae deletion strains, locus YOR290C, strain snf2, hits give low values) of the same compound?
Answer: 0.938

Question: And the normalized growth (S. cerevisiae deletion strains, locus YOR316C, strain cot1, hits give low values)?
Answer: 0.993

Question: What about the normalized growth (S. cerevisiae deletion strains, locus YPL051W, strain arl3, hits give low values) of the same compound?
Answer: 0.957

Question: What about the normalized growth (S. cerevisiae deletion strains, locus YPL078C, strain atp4, hits give low values) of the same compound?
Answer: 0.994

Question: And the normalized growth (S. cerevisiae deletion strains, locus YPL106C, strain sse1, hits give low values)?
Answer: 0.987

Question: What about the normalized growth (S. cerevisiae deletion strains, locus YPL240C, strain hsp82, hits give low values) of the same compound?
Answer: 0.991

Question: And the normalized growth (S. cerevisiae deletion strains, locus YPL256C, strain CLN2, hits give low values)?
Answer: 1.06

Question: And the normalized growth (S. cerevisiae deletion strains, locus YPR119W, strain clb2, hits give low values)?
Answer: 1

Question: And the normalized growth (S. cerevisiae deletion strains, locus YPR141C, strain kar3, hits give low values)?
Answer: 1

Question: And the normalized growth (S. cerevisiae deletion strains, locus YPR163C, strain tif3, hits give low values)?
Answer: 0.999

Question: And the normalized growth (S. cerevisiae deletion strains, locus YPR167C, strain met16, hits give low values)?
Answer: 1

Question: What about the normalized growth (S. cerevisiae deletion strains, strain wtn01, hits give low values) of the same compound?
Answer: 0.982

Question: What about the normalized growth (S. cerevisiae strains, strain wild type, hits give low values) of the same compound?
Answer: 1.01
